# Test results: PubChem BioAssay AID493067 (National Center for Advancing Translational Sciences (NCATS), 2011)
# Results filed as inconclusive are left out. Calls of active or inactive are those of the source. Calls follow the shape of the dose curve; as a rule, active = well fitted activation curve with a large enough effect; inconclusive = small, poorly fitted or top-dose-only effect; inactive = flat fitted curve, though single readings scatter.
# Assay: Confirmation Concentration-Response Assay for qHTS Assay for Epigenetic Modulators
# Settings: murine C127i LDR cells, GFP reporter derepression, 30 h; series mostly up to 46.1 µM
# Source text: NIH Molecular Libraries Screening Centers Network [MLSCN] NIH Chemical Genomics Center [NCGC] MLSCN Grant: 1 X01 MH079860-01 Assay Provider: Elisabeth D. Martinez, University of Texas SW Medical Center NCGC Assay Overview: This assay, used for the primary screen, was employed here to confirm actives identified from the Locus Derepression (LDR) assay (PubChem AID 1865). The LDR assay detects the derepression of a GFP reporter that is stably integrated in a region of the genome of murine c127i mammary cells that is presumably silenced. Compounds that derepress or induce this reporter locus are identified by enumerating GFP positive cells using an Acumen Explorer Ex3 (TTP Labtech) laser-scanning microplate cytometer.
# NCGC Assay Protocol Summary: Three hundred LDR cells in 5 uL per well were dispensed into black, clear-bottom 1536-well plates. Twenty-three nL compound was transferred to the assay plate and cells were incubated 30 hours at 37 C. Medium was removed, cells were washed two times with PBS, and GFP-positive cells were enumerated as fluorescent objects between the sizes of 20 to 120 um width and depth using an Acumen Explorer Ex3 (TTP Labtech) laser-scanning microplate cytometer. For further details, see Johnson, RL, Huang, W, Jadhav, A, Austin, CP, Inglese, J, Martinez, ED (2008). A quantitative high-throughput screen identifies potential epigenetic modulators of gene expression. Anal Biochem 375: 237-48.
row,SMILES,Potency
1,CCOn1c(=O)c[n+]([O-])c2ccccc21,inactive
2,CCOC(=O)c1cc2c(=O)n3ccccc3nc2n(Cc2ccco2)c1=NC(=O)c1ccc(Br)cc1,15.8 µM (active)
3,CN(c1ccccc1)S(=O)(=O)c1nnc(NC(=O)c2ccccc2)s1,inactive
4,COc1cccc(/C=N/Nc2nc(Nc3ccccc3)nc(-n3nc(C)cc3C)n2)c1O,3.98 µM (active)
5,CCc1ccc(NC(=O)C2CCC(CNS(=O)(=O)c3ccc4c(c3)CC(C)N4C(C)=O)CC2)cc1 (stereo not drawn),inactive
6,Cc1nc(CSc2nsc(/C=C/N(C)C)c2C#N)cs1,inactive
7,O=C(CSc1cccc[n+]1[O-])c1ccccc1Br,25.1 µM (active)
8,CC1=C/C(=N\NC(=S)Nc2cccnc2)CC(C)(C)C1,3.16 µM (active)
9,CN(C)S(=O)(=O)c1ccc2c(c1)/C(=C/c1cc3c([nH]1)CCCC3)C(=O)N2,14.1 µM (active)
10,N#Cc1sc2nc(-c3ccccc3)cc(C(F)(F)F)c2c1N,15.8 µM (active)
11,CCc1nnc(NC(=O)c2cccc(C(=O)Nc3nnc(CC)s3)n2)s1,7.94 µM (active)
12,Cc1cc(N2CCN(c3ccc([N+](=O)[O-])c4cccnc34)CC2)c2ccccc2n1,12.6 µM (active)
13,CCN(CC)c1ccc2c(c1)oc(=O)c1c(Cl)cc(=O)oc12,3.98 µM (active)
14,Cc1cccn2c(=O)c(/C=C3\SC(=S)N(CC(C)C)C3=O)c(NCCCOC(C)C)nc12,3.55 µM (active)
15,Cc1ccc(/C=[N+](\[O-])c2ccc(N(C)C)cc2)c2nsnc12,inactive
16,CC(=O)[C@H](CC(C)C)NC(=O)[C@@H](CC(C)C)NC(=O)[C@H](CC(C)C)NC(=O)OCc1ccccc1,3.98 µM (active)
17,O=C(O)CCCCCN1C(=O)/C(=C\c2ccc(-c3ccc(Cl)cc3)o2)SC1=S,7.94 µM (active)
18,COc1ccc2c(C)nc(Nc3nc(-c4ccccc4)cc(=O)[nH]3)nc2c1,4.47 µM (active)
19,COCCNC(=S)N/N=C(\C)c1ccccc1O,6.31 µM (active)
20,N#CC1=C(N)n2c(s/c(=C\c3cccs3)c2=O)=C(C#N)C1c1cccs1 (stereo not drawn),15.8 µM (active)
21,Oc1ccc(Br)cc1C=Nc1ccc2c3c(cccc13)CC2,inactive
22,CCOc1ccc(NC(=O)c2nc(S(=O)(=O)Cc3ccccc3F)ncc2Cl)cc1,inactive
23,S=C(Nc1ccccc1)c1ccccn1,15.8 µM (active)
